ERG-DNA inh: blocks human ERG Ets domain binding to DNA | fluorescence polarization, His-ERG Ets domain / labelled DNA | Potency, µM (top dose mostly 76.9 µM), actives largely listed as inhibitors | hit rate 0.028% among 370,000 | AID 624246; active means well fitted inhibition curve with a large enough effect in the polarisation, with a control signal flat; inconclusive means small, poorly fitted or top-dose-only effect, or effect the other way, or a change in a side signal; inactive means no such curve, though single readings can be large or run the other way; the % refers to the polarisation;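 further: polarization taken with two DNA probes labelled with fluorescein and Texas red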
Target sequence (P11308 whole entry, looked up, the tested form may be a part): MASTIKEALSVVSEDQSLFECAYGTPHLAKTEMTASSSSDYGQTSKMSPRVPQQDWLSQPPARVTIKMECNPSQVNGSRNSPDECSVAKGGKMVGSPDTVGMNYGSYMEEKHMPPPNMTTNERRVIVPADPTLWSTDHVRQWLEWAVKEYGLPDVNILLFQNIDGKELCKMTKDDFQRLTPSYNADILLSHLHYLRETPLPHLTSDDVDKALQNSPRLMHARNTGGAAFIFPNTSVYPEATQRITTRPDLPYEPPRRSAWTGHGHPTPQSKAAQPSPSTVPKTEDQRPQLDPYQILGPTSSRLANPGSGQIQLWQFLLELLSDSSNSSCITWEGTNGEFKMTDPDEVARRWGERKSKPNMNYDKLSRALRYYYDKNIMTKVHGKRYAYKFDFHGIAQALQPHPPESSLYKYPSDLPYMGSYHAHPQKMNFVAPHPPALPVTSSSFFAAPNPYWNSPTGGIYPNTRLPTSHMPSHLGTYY
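His-tagged ERG Ets domain (1 uM in the protein solution; 300mM KCl, 50mM Tris-HCl, 1mM EDTA, 1mM DTT, pH 7.5) received compound, then a probe mix of 5 nM fluorescein-DNA and 100nM Texas-615-DNA. Fluorescence polarization was read for both dyes.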
TDP1 block: blocks human tyrosyl-DNA phosphodiesterase 1. recombinant TDP1, AlphaScreen DNA substrate cleavage. Potency, µM (series often up to 130 µM), usual class: inhibitors. Q9NUW8. hit rate 0.28% among 350,000. AID 485290; further: nearly all actives have a fitted effect of over 40% in size
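Recombinant E. coli-expressed Tdp1 (1 nM) preincubated with compound 15 min at RT, then 5'-biotin/3'-phosphotyrosine-FITC DNA substrate (15 nM) added for 5 min. AlphaScreen beads (10 ug/ml) added, 10 min RT; tyrosine-FITC cleavage read as signal loss.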
EPAC1 antagonist: EPAC1 (human) antagonism; O95398; EPAC1 GEF assay, Rap1b-BODIPY-GDP exchange fluorescence; Potency, µM (top dose mostly 115 µM), most hits filed as inhibitors; hit rate 0.14% among 360,000; further: nearly all actives have a fitted effect of over 50% in size
EPAC1 agonist: agonists of human EPAC1 | O95398 | EPAC1 agonist qHTS, biochemical assay; response scale: 100% = response to 6.5 mM cAMP | Potency, µM (series often up to 154 µM), usual class: activators | hit rate 0.073% among 360,000; further: nearly all actives have a fitted effect of over 60% in size
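Fluorescent GDP-exchange assay: 100 nM EPAC1 with 250 nM Rap1B preloaded with BODIPY-GDP and 50 uM GDP; compounds tested as concentration series, 5 min at room temperature, then read every 5 min for 30 min (ex 480/em 540 nm); normalized to 6.5 mM cAMP.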
EPAC2 antagonist: EPAC2 (human) antagonism. EPAC2 GEF exchange of Rap1B-BODIPY-GDP, fluorescence. Potency, µM (doses to about 114 µM), hits mostly inhibitors. hit rate 0.18% among 360,000; further: nearly all actives have a fitted effect of over 45% in size
EPAC2 agonist: activates human EPAC2 exchange factor; EPAC2 activation, biochemical qHTS; response scale: 100% = 6.5 mM cAMP response; Potency, µM (top dose mostly 154 µM), hits mostly activators; hit rate 0.079% among 360,000; Q8WZA2; AID 720711; further: nearly all actives have a fitted effect of over 50% in size
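Nucleotide exchange monitored as fluorescence drop when BODIPY-GDP leaves Rap1B. Reaction: 100 nM EPAC2, 250 nM RAP1B-BODIPY-GDP, 50 uM GDP, room temperature, kinetic read over 30 min. Activity expressed relative to 6.5 mM cAMP.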
Hits are given with their value. The list is not random: actives were taken first. Their share in the collection is about 0.54%. Unless noted, the call rests on the fitted dose curve; in most records, active means well fitted curve in the direction sought with a large enough effect; inconclusive means small, poorly fitted or top-dose-only effect, or another doubt; inactive means no such curve, though single readings can be large; an effect the other way counts as inactive or inconclusive.

`CCc1nnc(NC(=O)c2sc3nc4c(cc3c2N)CCCCCC4)s1` gave ERG-DNA inh inactive, TDP1 block 50µM, EPAC1 antagonist inconclusive, EPAC1 agonist inactive, EPAC2 antagonist inactive and EPAC2 agonist inactive.
O=C1CCc2cc([S+](=O)([O-])NC3CCOCC3)ccc2N1 was read as TDP1 block inactive.
For Cc1ccc(NC(=O)c2ccc3nc[nH]c3c2)nc1 the results were ERG-DNA inh inactive, TDP1 block 35.5µM, EPAC1 antagonist inactive, EPAC1 agonist inactive, EPAC2 antagonist inactive and EPAC2 agonist inactive.
For COc1ccc(/C=N/NC(=O)c2[nH]c3ccc(Br)cc3c2-c2ccccc2)c(C(=O)O)c1OC the results were ERG-DNA inh inactive, TDP1 block inactive, EPAC1 antagonist 79.4µM, EPAC1 agonist inactive, EPAC2 antagonist inactive and EPAC2 agonist inactive.
Cc1cccc(CC2CC(=O)N(CCc3ccc4c(c3)OCO4)C2=O)c1 (configuration not stated) was read as ERG-DNA inh inactive, TDP1 block inactive, EPAC1 antagonist inactive, EPAC1 agonist inactive, EPAC2 antagonist inactive and EPAC2 agonist inactive.
C/C(=N/NC(=O)c1ccncc1)c1cc2ccc(O)cc2oc1=O was read as TDP1 block inactive, EPAC1 antagonist inactive, EPAC1 agonist 100µM, EPAC2 antagonist inactive and EPAC2 agonist 89.1µM.
For Cn1cc([C@]2(O)C(=O)Nc3ccc(OC(F)(F)F)cc32)c2ccccc21 the results were EPAC1 antagonist inactive, EPAC1 agonist inactive, EPAC2 antagonist 22.4µM and EPAC2 agonist inactive.
`COc1ccc(NS(=O)(=O)c2ccccc2C(=O)O)cc1` gave TDP1 block inactive.
`Nc1c(C(=O)C2CC2)sc2nc(-c3cccs3)cc(C(F)(F)F)c12` gave ERG-DNA inh inactive, TDP1 block inactive, EPAC1 antagonist inactive, EPAC1 agonist inactive, EPAC2 antagonist inactive and EPAC2 agonist 112µM.
For COc1ccc(CCNCC(=O)Nc2ccc(C)c(S(=O)(=O)N(C)C)c2)cc1OC the results were ERG-DNA inh inactive, TDP1 block 79µM, EPAC1 antagonist inactive, EPAC1 agonist inactive, EPAC2 antagonist inactive and EPAC2 agonist inactive.
For O=C(CCN1CCN(c2ccccc2)CC1)N/N=C/c1ccc(O)c(O)c1O the results were ERG-DNA inh inactive, TDP1 block inactive, EPAC1 antagonist 79.4µM, EPAC1 agonist inactive, EPAC2 antagonist inactive and EPAC2 agonist inactive.
CC(C)(C)C(=O)Nc1ccc(C(=O)Nc2cccc(Oc3ccc(C(=O)O)c(C(=O)O)c3)c2)cc1 was read as ERG-DNA inh inactive, TDP1 block 35.5µM, EPAC1 antagonist inactive, EPAC1 agonist inactive, EPAC2 antagonist inactive and EPAC2 agonist inactive.
For N#Cc1ccccc1COC(=O)c1ccc2c(c1)OCCO2 the results were ERG-DNA inh inactive, TDP1 block 89.1µM, EPAC1 antagonist inactive, EPAC1 agonist inactive, EPAC2 antagonist inactive and EPAC2 agonist inactive.
CC(C)CC1C(=O)N(Cc2cn(CCC3OCCO3)nn2)CCS(=O)(=O)N1Cc1ccc(-c2ccc(F)cc2)cc1 (configuration not stated) was read as EPAC1 antagonist inactive, EPAC1 agonist inactive, EPAC2 antagonist 13µM and EPAC2 agonist inactive.
`Cc1ccc2nc(-c3ccc(N)cc3)sc2c1S(=O)(=O)O` gave TDP1 block 31.6µM.
Screening COCCCNC(=O)C(C#N)c1nc2ccccc2nc1N1CCN(Cc2ccccc2)CC1 (configuration not stated) returned ERG-DNA inh inactive, TDP1 block inactive, EPAC1 antagonist inactive, EPAC1 agonist inactive, EPAC2 antagonist 79µM and EPAC2 agonist inactive.
`COc1ccc(C2Nc3ccccc3C(=O)N2Cc2cccnc2)cc1COc1ccc(NC(C)=O)cc1` (configuration not stated) gave TDP1 block inactive.
Screening O=C(OCc1ccccc1F)c1cnc(Cl)c(Cl)c1 returned ERG-DNA inh inactive, TDP1 block 89µM, EPAC1 antagonist inactive, EPAC1 agonist inactive, EPAC2 antagonist inactive and EPAC2 agonist inactive.
`O=C1S/C(=C\C=C\c2ccco2)C(=O)N1c1ccccc1` gave ERG-DNA inh inactive, TDP1 block inactive, EPAC1 antagonist 89.1µM, EPAC1 agonist inactive, EPAC2 antagonist inactive and EPAC2 agonist inactive.
Screening CS(=O)(=O)N1N=C(c2ccco2)CC1c1ccc(Cl)cc1Cl (configuration not stated) returned ERG-DNA inh inactive, TDP1 block inactive, EPAC1 antagonist inactive, EPAC1 agonist inactive, EPAC2 antagonist 10µM and EPAC2 agonist inactive.
For O=C1NC(=S)S/C1=C/c1ccc(N2CCOCC2)o1 the results were ERG-DNA inh inactive, TDP1 block inactive, EPAC1 antagonist inactive, EPAC1 agonist inactive, EPAC2 antagonist inactive and EPAC2 agonist inactive.
`Cc1ccc(NC(=O)CSc2nc(NS(=O)(=O)c3ccccc3)cc(=O)[nH]2)cc1` gave ERG-DNA inh inactive, TDP1 block 28.2µM, EPAC1 antagonist inconclusive, EPAC1 agonist inactive, EPAC2 antagonist inactive and EPAC2 agonist inactive.
Screening Cc1ccc(C)c(SC2=NS(=O)(=O)c3ccccc32)c1 returned TDP1 block inactive.
`Cc1ccc(NS(=O)(=O)c2ccc3c(ccn3C)c2)cc1C` gave TDP1 block inactive.
CNC(=O)c1ccc2nc(-c3ccco3)c(-c3ccco3)nc2c1 was read as TDP1 block 11.2µM.
For Cc1cc2c(C)nc(N/N=C/c3ccc(F)cc3)nc2o1 the results were ERG-DNA inh inactive, TDP1 block inactive, EPAC1 antagonist 39.8µM, EPAC1 agonist inactive, EPAC2 antagonist inactive and EPAC2 agonist inactive.
For COc1cc(/C=C(/C#N)C(=O)Nc2ccccc2)ccc1OCc1ccc(C(=O)O)cc1 the results were ERG-DNA inh inactive, TDP1 block inactive, EPAC1 antagonist inactive, EPAC1 agonist inactive, EPAC2 antagonist inactive and EPAC2 agonist inactive.
Screening CSC1=NSC2=NC(=O)/C(=C\c3coc4ccccc4c3=O)C(=N)N12 returned TDP1 block inactive, EPAC1 antagonist inactive, EPAC1 agonist 63µM, EPAC2 antagonist inactive and EPAC2 agonist inconclusive.
O=C1CCCC2=C1C1(CCCC1)N=C(Nc1nc3cc4ccccc4cc3o1)N2 was read as TDP1 block inactive.
Screening CC1CCc2cc(F)cc3c2N1C(=O)C(C(=O)Nc1cnccn1)C3=O (configuration not stated) returned TDP1 block inactive.
